Results reported in PubChem BioAssay.
Unmarked numbers belong to inactive results.

Experiment: ATP-based viability of Huh7 replicon cells – cell-based, CellTiter-Glo luminescence, basal, 48 h, cytotoxicity control for HCV replication inhibitor project, primary screen (AID 1143);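 also: Huh7 hepatoma cells carrying a hepatitis C replication reporter with no stimulus; test concentration not given here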
Settings: higher = more signal, called active from +8 up or from −8 down
`COCCOC(=O)N1C(=O)[C@@]2(c3cc(C#CCC(C(=O)OC)C(=O)OC)ccc31)[C@H](c1ccccc1OCCO)N1[C@H](c3ccccc3)[C@H](c3ccccc3)OC(=O)[C@H]1[C@@H]2C(=O)N1CCN(c2ncccn2)CC1` showed a z-score of -4.45. For `C=CCC(OC(C)=O)[C@@H]1[C@@H](N(Cc2ccc(-c3ccccc3)cc2)C(=O)c2cccc3ccccc23)c2cc(OCCCO)ccc2N1C(=O)c1ccc(-c2ccccc2)cc1` (stereo not given in full), the z-score was -1.6. With `O=C(NCCO)C1=C[C@H](Oc2ccccc2I)[C@@H](O)[C@H](N(Cc2ccco2)C(=O)Cc2ccccc2)C1` the z-score was 0.0266. `C#C[C@H](O[Si](C#Cc1ccc(Oc2ccccc2)cc1)(C(C)C)C(C)C)c1ccccc1` gave a z-score of -0.868. Work on `CC1CC/C=C\[C@H]2OC34C=CCN(Cc5ccccc5)C(=O)[C@H]3N(CCCO)C(=O)[C@@H]4C2C(=O)O1` (stereo not given in full) yielded a z-score of -0.667. Work on `CCOC(=O)C[C@H]1[C@H](OC(=O)c2ccc(C(=O)c3ccccc3)cc2)[C@@H](NC(=O)c2ccccc2)c2cc(OCCCO)ccc2N1C(=O)Cc1ccc(OC)cc1` yielded a z-score of 0.0963. `CC(C)CNC(=O)[C@@]1(Cc2ccccc2I)c2ccccc2C(=O)N(C2CCCCC2)[C@H]1c1ccc(CO)cc1` gave a z-score of -1.71. In the case of `Cc1ccc(S[C@]2(C(=O)NCCCN(C)C)CC(=O)N(Cc3ccccc3C(F)(F)F)[C@@H]2c2ccc(CO)cc2)cc1`, the z-score was 0.312. Work on `C=CC[C@]1(C(=O)NCCCOC)N=C(c2ccc(OCCCO)cc2)O[C@H]1c1ccccc1CN=[N+]=[N-]` yielded a z-score of -1.34. Compound `Cc1ccc(S[C@]2(C(=O)NCCCN(C)C)CC(=O)N(Cc3cc(C(F)(F)F)cc(C(F)(F)F)c3)[C@@H]2c2ccc(CO)cc2)cc1` has a z-score of -0.0481. Work on `CCCC[C@H]1OB(O)C[C@H]2C1=C(COC)Cn1c(=O)n(-c3ccccc3)c(=O)n12` yielded a z-score of 0.0344. `COc1ccc(/C=C/C=O)cc1` showed a z-score of 0.0307. `NC(=O)NCC#Cc1ccc2c(c1)[C@]1(C(=O)N2)[C@H](c2ccccc2OCCO)N2[C@H](c3ccccc3)[C@H](c3ccccc3)OC(=O)[C@H]2[C@@H]1C(=O)Nc1nc2ccccc2s1` showed a z-score of 0.0402. Work on `C=CCC(OC(C)=O)[C@@H]1[C@@H](N(Cc2ccc(-c3ccccc3)cc2)C(=O)c2ccc(-c3ccccc3)cc2)c2cc(OCCCO)ccc2N1C(=O)Cc1ccc2ccccc2c1` (stereo not given in full) yielded a z-score of 0.315. With `Cc1ccc(N2C(=O)c3ccccc3[C@@H](C(=O)NC3CC3)[C@@H]2c2ccc(CO)cc2)nc1` the z-score was 0.256. For `COCCCNC(=O)[C@@]1(C)c2ccccc2C(=O)N(C(C)C)[C@H]1c1ccc(CO)cc1`, the z-score was 0.169. `COC(=O)[C@@]1(Cc2ccc(OC)cc2)[C@@H]2C(=CC(=O)[C@H]2CC(=O)C(=O)N2CCCC2)CN1C(=O)c1ccccc1` showed a z-score of -1.76. In the case of `C=C(COC)/C(=C/C[C@@H](OC(=O)c1ccncc1)c1ccc(CO)o1)c1cc(C(=O)OC)ccc1OC`, the z-score was -0.158. With `NC(=O)NCC#Cc1ccc2c(c1)[C@]1(C(=O)N2)[C@H](C(=O)Nc2nc3ccccc3s2)[C@H]2C(=O)O[C@H](c3ccccc3)[C@H](c3ccccc3)N2[C@@H]1c1ccccc1OCCO` the z-score was -4.58. `COc1ccc(C(=O)Nc2ccc(CN3C(=O)[C@]4(O[C@H](CCO)[C@@H]([Si](C)(C)c5ccc(OC)cc5)[C@@H]4C)c4ccccc43)cc2)cc1` gave a z-score of -7.95. With `COc1cc2c(cc1OC)CN(C(=O)[C@@H]1[C@H]3C(=O)O[C@H](c4ccccc4)[C@H](c4ccccc4)N3[C@H](c3ccc(O)cc3)[C@@]13C(=O)Nc1ccccc13)CC2` the z-score was -4.24. For `[N-]=[N+]=Nc1ccccc1[C@@H]1OC(c2ccc(OCCCO)cc2)=N[C@]1(CCS(=O)(=O)c1ccccc1)C(N)=O`, the z-score was -1.12. `COC(=O)[C@@]1(Cc2ccc(F)cc2)[C@H]2c3cc(C(=O)N4CCCC4)n(CCCNc4ncc(C(F)(F)F)cc4Cl)c3C[C@H]2CN1C(=O)c1ccccc1` showed a z-score of -1.89. In the case of `[N-]=[N+]=Nc1ccccc1[C@@H]1OC(c2ccc(OCCCO)cc2)=N[C@]1(Cc1ccccc1)C(=O)N1CCOCC1`, the z-score was -3.97. In the case of `C=CCC(OC(C)=O)[C@@H]1[C@@H](N(Cc2ccc(-c3ccccc3)cc2)C(=O)Cc2ccc(OC)cc2)c2cc(OCCCO)ccc2N1C(=O)Cc1ccc2ccccc2c1` (stereo not given in full), the z-score was -1.45. For `CC1(C)C2C=C(C(O)C3C=CC4C(=O)NC(=O)C4N3Nc3ccc(Cl)cc3Cl)C[C@@H]1C2` (stereo not given in full), the z-score was -2.39. For `CO[C@H]1O[C@H](CO)[C@@H](OC(=O)Nc2cccc(F)c2)[C@H](OC(=O)Nc2ccccc2)[C@@H]1OC(=O)Nc1ccccc1`, the z-score was -5.79. For `COc1ccc(C(O)C2C=CC3C(=O)N(Cc4ccccc4)C(=O)C3N2n2cnnc2)cc1OCc1ccccc1` (stereo not given), the z-score was -2.81. `COC(=O)[C@@]1(Cc2ccc(OC)cc2)[C@H]2c3cc(C(=O)N4CCCC4)n(Cc4ccc(C)c(F)c4F)c3C[C@H]2CN1C(=O)c1ccccc1` gave a z-score of -2.92. Work on `CC(=O)NCCCC[C@@H]1NC(=O)[C@H]2C[C@@H](C(=O)NCCCCCCNC(=O)CS)[C@@H](c3ccc(O)cc3)N2C1=O` yielded a z-score of -0.133. For `COCCOC(=O)N1C(=O)[C@@]2(c3cc(C#CC4(O)CCCCCC4)ccc31)[C@H](c1ccc(OCCO)cc1)N1[C@H](c3ccccc3)[C@H](c3ccccc3)OC(=O)[C@H]1[C@@H]2C(=O)N1CCN(c2ncccn2)CC1`, the z-score was -0.922. `CCCCCN1CC=CC23O[C@@H]4/C=C\CCC(C)OC(=O)C4[C@H]2C(=O)N(C(C)CO)[C@@H]3C1=O` (stereo not given in full) showed a z-score of 0.28. Work on `COc1ccc(C#Cc2ccc3c(c2)[C@]2(C(=O)N3)[C@H](C(=O)NC[C@H](O)c3ccccc3)[C@H]3C(=O)O[C@H](c4ccccc4)[C@H](c4ccccc4)N3[C@@H]2c2ccc(O)cc2)cc1` yielded a z-score of -2.62. Compound `COc1ccc(C#Cc2ccc3c(c2)[C@]2(C(=O)N3)[C@H](c3ccccc3OCCO)N3[C@H](c4ccccc4)[C@H](c4ccccc4)OC(=O)[C@H]3[C@@H]2C(=O)Nc2nc3ccccc3s2)cc1` has a z-score of -1.62. `CN1C(=O)C2C=CC(C(O)c3ccco3)N(Nc3ccccc3)C2C1=O` (stereo not given) showed a z-score of 1.11.
